Common to all, as to assay type: functional
The target in assay [1] is Solute carrier family 2, facilitated glucose transporter member 1 (Homo sapiens) (UniProt P11166). As to the kind of experiment: ST_JUDE_LEISH: Cytotoxicity at 2uM final concentration against transgenic Leishmania Mexicana promastigotes LmGLUT1 that are glucose transport deficient and complemented with the human glucose transporter GLUT1. Activity is measured by DNA content using SYBR green in vitro.

The target of assay [2] is Hexose transporter 1 (Plasmodium falciparum) (UniProt O97467). The assay is described as follows: ST_JUDE_LEISH: Cytotoxicity at 2uM final concentration against transgenic Leishmania Mexicana promastigotes LmPfHT that are glucose transport deficient and complemented with the Plasmodium falciparum hexose transporter. Activity is measured by DNA content using SYBR green in vitro.

In assay [3] the target is Glucose transporter (Leishmania mexicana) (UniProt O61059). The assay is described as follows: ST_JUDE_LEISH: Cytotoxicity at 2uM final concentration against transgenic Leishmania Mexicana promastigotes LmGT2 that are glucose transport deficient and complemented with the L. Mexicana glucose transporter 2. Activity is measured by DNA content using SYBR green in vitro.

Chain of Solute carrier family 2, facilitated glucose transporter member 1 (Homo sapiens) (P11166 whole entry): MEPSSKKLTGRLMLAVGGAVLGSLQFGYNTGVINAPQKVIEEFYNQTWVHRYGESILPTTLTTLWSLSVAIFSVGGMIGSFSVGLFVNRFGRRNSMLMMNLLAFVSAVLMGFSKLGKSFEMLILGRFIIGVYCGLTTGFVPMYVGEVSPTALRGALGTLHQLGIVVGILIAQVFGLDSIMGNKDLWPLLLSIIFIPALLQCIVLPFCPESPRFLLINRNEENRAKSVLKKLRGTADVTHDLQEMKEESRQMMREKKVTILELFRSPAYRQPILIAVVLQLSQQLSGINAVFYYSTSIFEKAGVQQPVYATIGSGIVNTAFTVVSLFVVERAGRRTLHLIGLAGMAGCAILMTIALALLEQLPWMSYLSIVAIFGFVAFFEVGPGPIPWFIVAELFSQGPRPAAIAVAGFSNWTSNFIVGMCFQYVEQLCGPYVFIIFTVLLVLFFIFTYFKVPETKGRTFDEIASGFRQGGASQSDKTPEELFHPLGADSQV

Regarding `Cc1cc(N[C@@H](Cc2ccccc2)C(=O)Nc2ccccc2)nc(NCCc2cccnc2)n1`, the inhibition is 10.6% in assay [1], 11% in assay [2] and 9.02% in assay [3].

As to `O=C(NCC1CCC(CNCCCc2ccccc2)CC1)c1cc(Cl)cc(Cl)c1` (configuration not stated), the inhibition in assay [1] turned out to be 1.46%; in assay [2], 0.53%; in assay [3] it was 1.72%.

Take `COc1ccc(-n2ccnc2SCC(=O)Nc2cc(Cl)ccc2OC)c(OC)c1`: the results for the inhibition in assay [1], in assay [2] and in assay [3] were 2.64%, -0.3% and 4.9%, respectively.

With `COc1ccc2nc(C)cc(NC3Cc4ccccc4C3)c2c1`, the inhibition in assay [1] was 7.7%; in assay [2] it was 5.19%; in assay [3], 0.76%.

Consider `CCC[C@@H]([C@@H](CC1CCCCC1)C(=O)N[C@H](C(=O)Nc1nccs1)C(C)(C)SCCNC(=O)OCc1ccccn1)N(O)C=O`, for which the inhibition in assay [1] is -3.15%; in assay [2] it was -0.71%; in assay [3] it was 8.17%.

Consider `COc1ccc(-c2cccc(CNCc3ccc(F)cc3)c2)cc1S(=O)(=O)NCCN1CCCC1`, for which the inhibition in assay [1] came to 7.5%; in assay [2], 8.55%; in assay [3] it was 6.87%.

On to `OCC(CO)(CO)NCc1ccc2c3c(cccc13)-c1ccccc1-2`, for which the inhibition was found to be 12.1% in assay [1], 14.8% in assay [2] and 8.44% in assay [3].

As for `CN1CCN(c2cccc(-c3nnc(-c4ccc(OCC(=O)NCc5cccc(C(F)(F)F)c5)c([N+](=O)[O-])c4)o3)c2)CC1`, the inhibition in assay [1] turned out to be 8.88%; in assay [2], 8.11%; in assay [3], 6.46%.

Take `CCCN(CCC)CCCN(CCCN(CCC)CCC)c1cc(C)nc(Nc2ccc(Cl)cc2)n1`: the results for the inhibition in assay [1], in assay [2] and in assay [3] were 3.33%, 1.71% and 2.52%, respectively.

Consider `Clc1ccccc1C=NN=c1cc[nH]c2ccccc12`, for which the inhibition in assay [1] worked out at 3.99%; in assay [2], 5.58%; in assay [3] it was 5.41%.

Regarding `Cc1ccccc1C1CCN(C2CCC(NC(=O)c3cc4cc(Cl)ccc4o3)CC2)CC1` (configuration not stated), the inhibition in assay [1] came out at 1.84%; in assay [2] it was 1.17%; in assay [3], 3.04%.

Turning to `O=C(NCc1cccc2ccccc12)C(c1cc2ccccc2o1)N1CCN(C(c2ccccc2)c2ccccc2)CC1` (configuration not stated), the inhibition was 3.87% in assay [1], 1.42% in assay [2] and -2.97% in assay [3].

`Cc1cccc2sc(N(CCCn3ccnc3)C(=O)C=Cc3cccs3)nc12`: the inhibition came out at 12.6% in assay [1], 12.7% in assay [2] and 6.56% in assay [3].

On to `COc1cc(OC)cc(C(=O)N2CCOC(CCN3CCC(c4ccccc4)CC3)(c3ccc(Cl)c(Cl)c3)C2)c1` (configuration not stated), for which the inhibition in assay [1] is 0.22%; in assay [2], -0.92%; in assay [3] it was -1.58%.

With `O=C(CC1NC(=O)c2ccccc21)Nc1ccc(-c2cccc(-c3nc4cc(C(F)(F)F)ccc4[nH]3)c2)cc1` (configuration not stated), the results for the inhibition in assay [1], in assay [2] and in assay [3] were 1.2%, 2.78% and 0.79%, respectively.

Take `COc1ccc(Nc2cc(C)c3cc(NC(=O)c4ccncc4)ccc3n2)cc1`: the results for the inhibition in assay [1], in assay [2] and in assay [3] were 0.86%, 2.43% and 0.74%, respectively.

On to `O=c1cc(NCCCNCc2ccccc2-c2ccccc2)[nH]c2ccccc12`, for which the inhibition was found to be 2.76% in assay [1], 3.22% in assay [2] and 1.59% in assay [3].

With `CCCN/C=N/c1cc(-c2csc(NC(=N)N)n2)cc([N+](=O)[O-])c1`, the values for the inhibition in assay [1], in assay [2] and in assay [3] were -0.32%, -0.62% and -2.26%, respectively.

As for `O=C(Nc1ccc(C(F)(F)F)cc1)c1cc(Br)cnc1NCCCn1ccnc1`, the inhibition is -0.53% in assay [1], -4.7% in assay [2] and -3.55% in assay [3].

As to `COc1ccc2cc(C(=O)Nc3ccc4c(c3)CCN(C3CCC3)CC4)ccc2c1`, the inhibition in assay [1] is -2.16%; in assay [2] it was 2%; in assay [3], 3.8%.

As for `Cc1cc(=NN=Cc2ccccn2)c2cc(F)ccc2[nH]1`, the inhibition in assay [1] is 4.3%; in assay [2], 5.11%; in assay [3], 0.4%.

Turning to `N#Cc1ccc(N2CCN(Cc3ccc(-c4cccc(-c5nc6ccccc6[nH]5)c4)cc3)CC2)nc1`, the inhibition in assay [1] was 2.3%; in assay [2], 1.43%; in assay [3], 0%.

For the compound `COc1ccc2[nH]c(C(=O)Nc3cccc(-c4ccc(CN(C)C)cc4)c3)cc2c1`, the inhibition in assay [1] was 3.16%; in assay [2], 1.78%; in assay [3], -0.5%.

Turning to `Fc1ccc2nc(Nc3nc(-c4ccccn4)cs3)sc2c1`, the inhibition in assay [1] was found to be 20.7%; in assay [2] it was 10.8%; in assay [3], 0.2%.

As for `CN1CCN(c2ccnc3ccc(NC(=O)Nc4ccc(Cl)c(Cl)c4)cc23)CC1`, the inhibition in assay [1] came out at 6.24%; in assay [2], 6.07%; in assay [3] it was 6.56%.

With `CCOC(=O)CC[C@@H](NC(=O)c1ccc(NCc2ccc3ccc4nc(C)[nH]c(=O)c4c3c2)cc1F)C(=O)N[C@@H](Cc1c[nH]c2ccccc12)C(=O)OCC`, the inhibition in assay [1] stood at 1.56%; in assay [2] it was 1.89%; in assay [3], 3.35%.

With `COc1cc(Br)c(S(=O)(=O)n2cc(CN3CCC(N)CC3)c3cc(Cl)ccc32)cc1OC`, the inhibition was determined as 1.4% in assay [1], 2.11% in assay [2] and 0.57% in assay [3].

With `CC(C)CNCc1ccc(-c2cccc(CN(CCN(C)C)C(=O)NCCc3ccccc3)c2)cc1`, the inhibition was -0.22% in assay [1], 1.83% in assay [2] and 0.23% in assay [3].

On to `COc1ccc2nc3cc(Cl)ccc3c(NCCCCNc3c4ccc(Cl)cc4nc4ccc(OC)cc34)c2c1`, for which the inhibition in assay [1] stood at 11.8%; in assay [2], 12.5%; in assay [3], 9.15%.

As for `Cc1nn(-c2ccccc2)c2sc(C(=O)N(CCCN(C)C)c3nc(-c4ccccc4)cs3)cc12`, the inhibition in assay [1] came to 1.15%; in assay [2], 3.31%; in assay [3], 0.07%.

Consider `C=CCn1c(Sc2ccc(C#N)c([N+](=O)[O-])c2)nnc1-c1ccc(Cl)cc1`, for which the inhibition in assay [1] worked out at 5.68%; in assay [2], 5.18%; in assay [3], 2.18%.

`Cc1nccc2c(NC(=O)N[C@@H]3CCN(c4ncc(C(F)(F)F)cc4Br)C3)cccc12`: the inhibition in assay [1] was 1.06%; in assay [2] it was 1.71%; in assay [3] it was 0.74%.

On to `Cc1cccc2nc(-c3ccc(-c4cccc(CN5CCN(c6ccncc6)CC5)c4)cc3)[nH]c12`, for which the inhibition in assay [1] stood at 25.2%; in assay [2], 25.8%; in assay [3] it was 8.81%.

For `COc1cc(NC(=O)c2sc(-c3ccc(Cl)cc3)cc2Cl)ccc1OCCN1CCCC1`, the results for the inhibition in assay [1], in assay [2] and in assay [3] were 9.58%, 9.57% and 9.29%, respectively.

Take `CC(C)C[C@H](NC(=O)c1cc2ccccc2s1)C(=O)N[C@H]1CCN(Cc2ccc(I)c(OC3CCN(C)C3)c2)C1` (some centres not stated): the inhibition was -1.02% in assay [1], 1.35% in assay [2] and -2.35% in assay [3].

On to `O=C(Nc1ccc(CCN2CCC(c3nc(COCC(F)(F)F)c(-c4ccccc4)o3)CC2)cc1)c1ccc(F)cc1`, for which the results for the inhibition in assay [1], in assay [2] and in assay [3] were 2.62%, 2.23% and -0.66%, respectively.

For the compound `CS(=O)(=O)c1cccc(-c2cnc(N)c3cc(-c4ccc5c(c4)OCO5)ccc23)c1`, the inhibition in assay [1] was found to be 8.59%; in assay [2], 8.33%; in assay [3], 7.36%.

With `Oc1ccc2ccccc2c1CNCC1CCCCC1`, the values for the inhibition in assay [1], in assay [2] and in assay [3] were 0.28%, 3.31% and 2.73%, respectively.

As for `O=C(NCCN1CCCCC1)c1cc2cc(-c3ccccc3)ccc2n1S(=O)(=O)c1ccccc1`, the values for the inhibition in assay [1], in assay [2] and in assay [3] were 71.9%, 74.7% and 55.4%, respectively.

Turning to `CC(C)(C)COC(=O)c1ccc(NC(=O)N[C@@H](Cc2ccc(O)cc2)C(=O)NC2CCN(Cc3ccc(O)cc3)C2)cc1` (some centres not stated), the values for the inhibition in assay [1], in assay [2] and in assay [3] were -2.22%, -2.38% and -0.79%, respectively.

Take `CN1CCN(CCCNCc2ccc(Nc3nccc(Nc4ccc(Oc5ccccc5)cc4)n3)cc2)CC1`: the inhibition is 0.09% in assay [1], 1.17% in assay [2] and 1.48% in assay [3].

Consider `O=C(Nc1cccc(CN2CCN(Cc3cccc(O)c3)CC2)c1)c1ccc(Cl)c(Cl)c1`, for which the inhibition in assay [1] was -1.71%; in assay [2] it was -0.84%; in assay [3] it was -1.62%.

As for `c1cc(CN2CCCCC2)cc(OCCCNc2ccnc3ccccc23)c1`, the figures for the inhibition in assay [1], in assay [2] and in assay [3] were 18%, 7.87% and 5.12%, respectively.

Regarding `O=C(Nc1cccc(-c2ccc(CN3CCCC3)cc2)c1)c1cccc(Cl)c1`, the inhibition in assay [1] was -0.6%; in assay [2], 0.05%; in assay [3], 0.25%.

Take `c1cc(-c2ccc(CNCCCn3ccnc3)cc2)cc(-c2nc3ccccc3[nH]2)c1`: the inhibition came out at 2.87% in assay [1], 2.53% in assay [2] and 0.93% in assay [3].

Take `O=C(/C=C/c1ccc(Cl)c(Cl)c1)N1CCC(NCc2c[nH]c3ccccc23)CC1`: the inhibition turned out to be 1.33% in assay [1], 1.05% in assay [2] and 1.05% in assay [3].

As for `O=C(Nc1cccc(CN2CCN(Cc3ccc(O)cc3)CC2)c1)c1ccc(-c2ccccc2)cc1`, the inhibition in assay [1] was 4.37%; in assay [2], 2.25%; in assay [3] it was -3.36%.

For `CCN(CC)CCN(Cc1ccc(-c2ccc(C(F)(F)F)cc2)cc1)C(=O)Cn1cc(CCCCc2cccc(F)c2F)c(=O)c2ccccc21`, the inhibition in assay [1] amounted to 7.95%; in assay [2], 6.93%; in assay [3], 10.4%.

Regarding `COc1cc(C(=O)N2N=C(c3c(-c4ccccc4)c4cc(Br)ccc4[nH]c3=O)CC2c2cccc([N+](=O)[O-])c2)cc(OC)c1OC` (configuration not stated), the inhibition is 3.48% in assay [1], 3.48% in assay [2] and 3.79% in assay [3].

`CCS(=O)(=O)Nc1ccc2[nH]cc(C3CCN(CCC4CCN(C(=O)/C=C/c5ccc(Cl)c(Cl)c5)CC4)CC3)c2c1`: the inhibition came out at 2.73% in assay [1], 4.42% in assay [2] and 1.91% in assay [3].

On to `CC(=O)Nc1cccc(C(=O)Nc2ccc(-c3cccc(-c4nc5cc(C(F)(F)F)ccc5[nH]4)c3)cc2)c1`, for which the inhibition in assay [1] is 2.13%; in assay [2] it was 0.32%; in assay [3], -0.69%.

In the case of `COc1ccc(CCNC(C)Cc2ccc(C(=O)Nc3ccc(CC(C)NCCc4cccc(Cl)c4)cc3)cc2)cc1` (configuration not stated), the inhibition in assay [1] is 3.92%; in assay [2], 13%; in assay [3], 0.32%.

For the compound `O=C(/C=C/c1ccc(Cl)c(Cl)c1)NCCCCCN1CCC(NC(=O)Nc2cc(Cl)nc(Cl)c2)CC1`, the results for the inhibition in assay [1], in assay [2] and in assay [3] were 1.28%, -0.18% and 0.44%, respectively.

On to `Cc1ccc(NC(=S)NC2CCN(CCCCCNC(=O)/C=C/c3ccc(Cl)c(Cl)c3)CC2)cc1Cl`, for which the inhibition in assay [1] is -0.23%; in assay [2], -0.31%; in assay [3] it was -1.1%.

Usually inhibition stands for the drop in the measured response relative to a control, in per cent.

These data come from ChEMBL document CHEMBL3433997, “St. Jude Leishmania screening dataset” (2016).
